# Compound activity from PubChem.
# Sampled rows, rich in hits. Any-hit rate of the full collection: about 2.4%.
# Pol eta inh-1: blocks human DNA polymerase eta activity; Q9Y253; recombinant Pol eta, fluorescent DNA replication assay; Potency, µM (series often up to 114 µM), for inactives: top-dose activity change, negative = inhibition, actives largely listed as inhibitors; hit rate 1.2% among 390,000; also: % is scaled to controls: 0 for no effect and ±100 for the full control effect
#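 Pol eta at 10 nM preincubated with compounds 15 min at room temperature; reaction started with fluorescent substrate (50 nM final) and read kinetically at 0 and 10 min.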
# Pol beta inh: blocks human DNA polymerase beta activity | P06746 | Pol beta primer extension/strand displacement, fluorescence kinetic | Potency, µM (series often up to 114 µM), without a hit: at the top dose activity change, negative = inhibition, most hits filed as inhibitors | hit rate 1.3% among 340,000 | AID 485314; also: % is scaled to controls: 0 for no effect and ±100 for the full control effect
#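 Enzyme-only controls used 10 nM Pol beta; buffer lacking enzyme served as negative control. Compound preincubated 15 min, then 50 nM substrate added; 0 and 10 min reads at room temperature.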
# FEN1 inh: human FEN1 inhibition; Recombinant FEN1 flap cleavage, fluorescence, 15 min; P39748; hit rate 0.35% among 390,000; AID 588795; Potency, µM (top dose mostly 114 µM), inactives show at the highest dose activity change, negative = inhibition, actives largely listed as inhibitors; also: % is scaled to controls: 0 for no effect and ±100 for the full control effect; nearly all actives have a fitted effect of over 65% in size
#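 With each library titrated from low to high concentration, compounds met 10 nM FEN1 for 15 min at room temperature before 50 nM substrate was added; readings at 0 and 15 min fed four-parameter Hill curve fits.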
# Pol kappa inh-1: blocks human DNA polymerase kappa activity; hit rate 0.53% among 400,000; Q9UBT6; Potency, µM (highest dose often 107 µM), for the others: at the highest dose activity, negative = inhibition, most hits filed as inhibitors; purified Pol kappa, fluorescent DNA synthesis assay, 10 min; also: % is scaled to controls: 0 for no effect and ±100 for the full control effect
# Target sequence (Q9UBT6 whole entry, looked up): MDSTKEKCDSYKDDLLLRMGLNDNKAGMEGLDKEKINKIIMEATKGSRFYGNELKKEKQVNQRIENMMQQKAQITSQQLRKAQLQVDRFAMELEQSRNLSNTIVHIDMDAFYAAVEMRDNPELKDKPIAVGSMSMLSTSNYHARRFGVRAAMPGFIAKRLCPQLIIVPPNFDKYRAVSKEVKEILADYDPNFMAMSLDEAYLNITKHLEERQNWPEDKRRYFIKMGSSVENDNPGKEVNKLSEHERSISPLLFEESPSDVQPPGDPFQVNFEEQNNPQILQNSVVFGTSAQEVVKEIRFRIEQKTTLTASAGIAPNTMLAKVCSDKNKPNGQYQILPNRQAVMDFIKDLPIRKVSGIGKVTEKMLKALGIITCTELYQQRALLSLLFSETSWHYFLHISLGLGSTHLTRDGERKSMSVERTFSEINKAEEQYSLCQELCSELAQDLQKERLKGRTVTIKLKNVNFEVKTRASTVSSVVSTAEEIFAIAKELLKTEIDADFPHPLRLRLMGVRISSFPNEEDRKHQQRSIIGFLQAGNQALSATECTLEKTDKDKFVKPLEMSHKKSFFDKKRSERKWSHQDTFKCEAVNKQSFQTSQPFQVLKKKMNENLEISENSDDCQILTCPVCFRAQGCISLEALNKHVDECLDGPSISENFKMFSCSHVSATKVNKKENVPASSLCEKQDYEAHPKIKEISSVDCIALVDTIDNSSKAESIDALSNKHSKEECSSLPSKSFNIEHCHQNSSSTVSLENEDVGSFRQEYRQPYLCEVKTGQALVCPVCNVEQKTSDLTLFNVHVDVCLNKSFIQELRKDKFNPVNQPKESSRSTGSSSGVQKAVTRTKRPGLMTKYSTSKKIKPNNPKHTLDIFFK
#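 Fluorescent qHTS in 1536-well format: enzyme (10 nM) and compound sat 15 min at room temperature before 50 nM substrate (final) was added. Signal taken at 0 and 10 min; no-enzyme buffer wells were negative controls.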
# POLI inh: DNA polymerase iota (human) inhibition. Pol iota fluorescent replication assay, 10 min. Potency, µM (series often up to 115 µM), without a hit: at the top dose activity, negative = inhibition, hits mostly inhibitors. AID 588590. Q9UNA4. hit rate 1% among 390,000
#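 Pol iota at 10 nM preincubated 15 min with compounds at room temperature; reaction started with fluorescent substrate, 50 nM final. Fluorescence read kinetically at 0 and 10 min; buffer-only wells as negative control.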
# WRN inhibitor: inhibitors of human WRN helicase | WRN helicase unwinding, fluorescent forked duplex, kinetic | Potency, µM (titrated, usually from 114 µM), inactives show top-dose activity change, negative = inhibition, most hits filed as inhibitors | hit rate 0.46% among 360,000; also: % is scaled to controls: 0 for no effect and ±100 for the full control effect; nearly all actives have a fitted effect of over 55% in size
#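 Primary qHTS, 1536-well format. 20 nM WRN + compound, 15 min RT; start with 100 nM forked fluorophore/quencher duplex, 2 mM ATP (final); kinetic read ex 525/em 598 nm.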
# TbPGK inh: blocks T. brucei phosphoglycerate kinase. shares compounds with Pol kappa inh-1. TbPGK coupled GAPDH assay, Kinase-Glo luminescence. Potency, µM (doses to about 57.5 µM), for inactives: at the top dose activity change, negative = inhibition, hits mostly inhibitors. hit rate 79% among 500. AID 686980; also: % is scaled to controls: 0 for no effect and ±100 for the full control effect; nearly all actives have a fitted effect of over 65% in size
# POLI cherry-pick: Human Pol iota inhibitor confirmatory assay; hit rate 77% among 1,500; AID 720496; Potency, µM, actives largely listed as inhibitors; shares compounds with Pol kappa inh-1; Pol iota primer extension, TAMRA/BHQ fluorescence
# Pol kappa inh-2: confirmation of human DNA polymerase kappa inhibitors. Potency, µM, most hits filed as inhibitors. purified Pol-kappa, fluorescent strand-displacement substrate. hit rate 76% among 920. shares compounds with Pol eta inh-1
# Pol eta inh-2: confirmation of human DNA polymerase eta inhibitors; shares compounds with Pol eta inh-1; Pol eta primer extension, TAMRA/BHQ fluorescence, 10 min; Potency, µM, hits mostly inhibitors; hit rate 64% among 2,600
# The depositor's hits bear a star; ? = inconclusive; · = not tested or not shown; [ ] = remark or other dose. Calls follow the shape of the dose curve; as a rule, active = well fitted curve in the direction sought with a large enough effect; inconclusive = small, poorly fitted or top-dose-only effect, or another doubt; inactive = no such curve, though single readings can be large; an effect the other way counts as inactive or inconclusive. Potency is read from the fitted curve at half-maximal effect.
SMILES,Pol eta inh-1,Pol beta inh,FEN1 inh,Pol kappa inh-1,POLI inh,WRN inhibitor,POLI cherry-pick,Pol eta inh-2,others
C=CCn1c(O)c(N=NC(=O)CNC(=O)/C=C/c2ccco2)c2ccccc21,50µM*,14µM*,?,?,28µM*,?,38*,76*,
COCCn1c(SCC(=O)Nc2cc(C(C)(C)C)nn2-c2ccccc2)nnc1-c1ccncc1,-6%,0%,-2%,-4%,7%,3%,·,·,
CS(=O)(=O)N1N=C(c2ccco2)CC1c1ccco1 (centres undefined),22µM*,?,6%,79µM*,?,-21%[11.6 µM],53*,30*,Pol kappa inh-2=19*
O=C(c1ccccc1)N1CCCCC(S(=O)(=O)c2ccccc2)C1=O (centres undefined),-8%,1%,5%,-3%,-16%,-5%,·,·,
CC(C(=O)OCC(=O)Nc1ncc(Cl)cc1Cl)N1C(=O)c2ccccc2C1=O (centres undefined),?,-12%,-12%,-3%,2%,0%,·,·,
CCOc1ccc(NC(=O)CCS(=O)(=O)c2ccc(Br)cc2)cc1,18µM*,28µM*,-15%,8%,-13%,-8%[11.6 µM],·,76*,TbPGK inh=?
CCCCN(C(=O)c1cccc(S(=O)(=O)N(CC)c2ccccc2)c1)c1c(N)n(CCCC)c(=O)[nH]c1=O,6%,·,11%,-16%,4%,0%,·,·,
COc1cc(/C=C2\C(=O)NN(c3ccccc3)C2=O)cc([N+](=O)[O-])c1O,13µM*,13µM*,?,?,13µM*,?,38*,27*,
O=C(NN1C(=O)CSC1=S)C(=O)NN1C(=O)CSC1=S,28µM*,1.8µM*,?,?,?,22µM*,34*,21*,
O=C(O)c1ccc(NC2=C/C(=N/S(=O)(=O)c3cccs3)c3ccccc3C2=O)cc1,8.9µM*,·,·,·,·,-16%[11.6 µM],30*,21*,
Cc1ccc(NC(=O)Cn2nc(C)n3cccc3c2=O)c(C)c1,-8%,-6%,-3%,4%,-1%,·,·,·,
CCc1ccccc1Nc1nn2c(=O)c3ccc(C(=O)NCc4cccs4)cc3nc2s1,?,8.9µM*,-16%,0%[60.1 µM],79µM*,·,?,·,Pol kappa inh-2=?
CCOc1cc(N2CCOCC2)c(OCC)cc1NC(=O)c1cc(-c2ccco2)nc2ccccc12,79µM*,?,-3%,4%[60.1 µM],?,-35%,?,·,
c1ccc(C2C/C(=N\N3CCOCC3)c3ccccc3O2)cc1 (centres undefined),?,10%,6%,-6%,23%,-11%,·,·,
Cc1ccc(S(=O)(=O)Nc2ccc(O)c3cccnc23)cc1,-18%,6%,8%,7%,49%,-5%,·,·,
C/C(CC(=O)Nc1ccc2ccccc2c1)=N\NC(=O)c1cnccn1,-8%,3%,-1%,-15%,4%,-6%,·,·,
Cc1cc(SCC(=O)Nc2ccc3[nH]c(=O)[nH]c3c2)nc2ccccc12,40µM*,·,-9%,-4%,?,?,60*,·,Pol kappa inh-2=?
CC(C)COc1ccc(-c2nn(-c3ccccc3)cc2/C=C2/SC(=S)N(CC(=O)O)C2=O)cc1,28µM*,23%,2%,-3%,-15%,1%,75*,67*,
CN(C)c1ccc(N/C=C/C(=O)c2ccco2)cc1,-15%,?,5%,-7%,?,-8%,·,·,TbPGK inh=10µM*
CCOc1ccc(NC(=O)CN(C)C(=O)c2cc3c(s2)CCC3)cc1OCC,3.5µM*,·,·,·,·,?,17*,34*,Pol kappa inh-2=19*
O=C(N/N=C/c1ccc(O)cc1O)C(=O)N/N=C/c1ccc(O)cc1O,-18%,?,-19%,-14%,?,-8%[11.6 µM],9.5*,17*,
O=C(N/N=C/c1cccc(F)c1)c1cc(-c2ccco2)nc2ccccc12,2.2µM*,-102%,?,18µM*,?,56µM*,8.4*,13*,TbPGK inh=5.8µM*
COc1ccc(S(=O)(=O)N2CCN(Cc3ccc4c(c3)OCO4)CC2)cc1C,-14%,-18%,-21%,-8%[60.1 µM],-23%,·,·,·,
C=CCN(c1ccc(C(=O)N2CCCC2)cc1)S(C)(=O)=O,-7%,4%,-2%,0%,20%,-4%,·,·,
O=C1C2C3C=CC(CC3)C2C(=O)N1c1nccs1 (centres undefined),?,22µM*,-23%,18µM*,16µM*,40µM*,75*,·,
SMILES,Pol eta inh-1,Pol beta inh,FEN1 inh,Pol kappa inh-1,POLI inh,WRN inhibitor,POLI cherry-pick,Pol eta inh-2,others
CN(C)c1ccc(/C=C/C=C2/SC(=S)N(c3ccccc3)C2=O)cc1,0%,37%,-9%,-4%,?,?,·,·,
C/C(=N\NC(=S)NCCc1ccccc1)c1cccc(Br)c1,-5%,?,-11%,-13%,134%,-3%,·,·,
Cc1ccc(Cn2c(=O)c3ccccc3n3c(SCC(=O)N4CCCCC4C)nnc23)cc1 (centres undefined),-9%,-3%,12%,7%,-20%,-14%,·,·,
O=C(Nc1ccc2oc(=O)ccc2c1)c1ccc(-c2ccc(Cl)cc2)o1,-3%,0%[57.1 µM],-1%,-14%,6%,-33%[57.1 µM],·,·,
COc1cc(/C=C2\SC(=O)N(Cc3ccc(F)cc3)C2=O)cc([N+](=O)[O-])c1O,50µM*,0%,?,5%,-10%,-14%[11.6 µM],84*,76*,Pol kappa inh-2=27*
O=C1C=C(N2CCCCC2)c2ccccc2C1=O,20µM*,·,-8%,-10%,8.9µM*,-20%,34*,24*,
O=C(N/N=C/c1ccc([N+](=O)[O-])o1)c1cc2c(ccc3ccccc32)o1,32µM*,3.2µM*,?,-25%,?,-23%[11.6 µM],27*,19*,
CC(C)c1ccc2[nH]c(O)c(N=NC(=O)c3cccc(S(=O)(=O)N4CCCCC4)c3)c2c1,-17%,42%,-9%,-2%,30%,-6%,·,·,
CC(/C=N/NC(=O)c1ccc(CN2c3cccc4cccc(c34)S2(=O)=O)cc1)c1ccccc1 (centres undefined),?,6%[57.1 µM],7%,-6%,-6%,-29%,·,·,
